Source: PubChem BioAssay
Compounds with a hit are over-represented: about 4.7% of the library has one in this group of screens.
tim23-1 inh: inhibits growth of tim23-1 mutant yeast; actives 1.3% (n = 330,000); inhibition, % at 20 µM; AID 463212; S. cerevisiae tim23-1 growth, BacTiter-Glo luminescence, 24 h;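 active means growth inhibition of the mutant yeast at or above 50%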;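 further: temperature-sensitive mutant grown at 25 °C; plate controls were DMSO-treated mutant yeast for no effect and medium wells lacking yeast for full effect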
TIM10 inh: growth inhibitors of TIM10 yeast strain. S. cerevisiae TIM10 strain growth, BacTiter-Glo luminescence, 24 h. inhibition, % at 10 µM. actives 1.4% (n = 330,000). AID 463195;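 active means inhibition of 40% or more at the single tested concentration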;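 further: wild-type TIM10 isogenic control strain grown at permissive 25 °C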
ATG4B inh: blocks human ATG4B protease cleavage of LC3 substrate; ATG4B cleavage of LC3-PLA2, NBD-HPC fluorescence, 1 h; actives 0.51% (n = 340,000); Q9Y4P1; inhibition, % at 8.33 µM; in the data active means inhibition above about 40%
Target sequence (Q9Y4P1 whole entry, looked up): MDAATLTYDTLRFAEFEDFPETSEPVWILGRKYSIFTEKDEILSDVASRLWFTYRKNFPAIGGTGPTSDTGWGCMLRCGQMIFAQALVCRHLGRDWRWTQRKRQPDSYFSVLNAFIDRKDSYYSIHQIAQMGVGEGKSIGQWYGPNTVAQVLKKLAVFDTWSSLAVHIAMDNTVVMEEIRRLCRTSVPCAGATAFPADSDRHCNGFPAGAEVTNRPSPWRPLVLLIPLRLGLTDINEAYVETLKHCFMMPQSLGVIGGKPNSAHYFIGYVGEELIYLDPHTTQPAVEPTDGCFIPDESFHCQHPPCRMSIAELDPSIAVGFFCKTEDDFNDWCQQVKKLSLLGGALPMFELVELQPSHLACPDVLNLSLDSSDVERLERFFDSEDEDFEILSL
SKKanGAS inh: inhibitors of SKKanGAS S. pyogenes growth in kanamycin (SK-promoter or general growth effect). BacTiter-Glo, 6 h. inhibition, % at 7.5 µM. actives 1.3% (n = 300,000). AID 1662;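 active means mean replicate score, as percent of positive control median, at least 50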;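 further: strain carries kanamycin resistance gene driven by streptokinase promoter and grows in 40 µg/ml kanamycin; loss of luminescence reflects streptokinase promoter inhibition or plain growth inhibition; 0% = median of DMSO wells and 100% = positive control at its reference dose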
tim10-1 inh: inhibits growth of tim10-1 mutant yeast; inhibition, % at 20 µM; actives 2.2% (n = 330,000); S. cerevisiae tim10-1 ts strain growth, BacTiter-Glo, 24 h;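 active means inhibition of at least 40%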;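 further: mutant grown at 25 °C; 0% = DMSO wells with yeast and 100% = wells holding no yeast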
PfHsp90 set2: reduces growth (ATP signal) of yeast expressing P. falciparum Hsp90 | inhibition, % at 9.4 µM | S. cerevisiae expressing PfHsp90, BacTiter-Glo ATP, 48 h; yeast lacking PDR1 and PDR3 efflux regulators | actives 0.32% (n = 310,000);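 active means every replicate shows inhibition above about 80%, whatever the replicate mean, limit read from the data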;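 further: 0% = DMSO neutral controls and 100% = 20 µM radicicol positive controls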
TIM10 conf: TIM10 yeast growth inhibition, confirmed | AID 463215 | shares compounds with TIM10 inh | S. cerevisiae tim10 strain growth, BacTiter-Glo luminescence, 24 h | inhibition, % at 10 µM | actives 63% (n = 4,600);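 active means inhibition of yeast growth at or above a set limit in either of two replicates at 10 µM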;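 further: this counterscreen used the strain with wild-type TIM10; 0% = yeast with DMSO and 100% = medium wells lacking yeast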
An asterisk follows results filed as active; · = no result given.

SMILES	tim23-1 inh	TIM10 inh	ATG4B inh	SKKanGAS inh	tim10-1 inh	PfHsp90 set2	TIM10 conf
CC(CN1CCCCC1)OC(=O)c1cccc(F)c1 (stereo unspecified)	3.9	96.5*	5.1	-0.5	-13.3	-4.4	-8.3
CCC(=O)Nc1ccc(C(=O)OCc2ccccc2Cl)cc1	33.2	58.1*	29.7	7.0	36.7	28.9	47.7*
Cc1ccc(OCCNC(=O)c2cccc(S(=O)(=O)NCc3ccccc3)c2)cc1	6.7	58.6*	-6.5	·	8.8	·	-4.5
Nc1ccc(C23CC4CC(CC(C4)C2)C3)cc1	34.3	42.4*	2.6	4.7	15.3	-7.4	23.4
S=C(NCCc1ccccc1)N/N=C/c1ccc(Cl)cc1	42.0	40.6*	-0.8	65.0*	12.4	-7.4	33.4*
CC1CN(c2oc(COc3ccc(Cl)cc3Cl)nc2C#N)CC(C)O1 (stereo unspecified)	23.1	30.6	-1.3	5.5	31.4	15.7	·
O=C(Nc1ccc2c(c1)OCO2)c1cccs1	39.1	47.3*	4.2	5.9	37.5	21.2	36.6*
COc1cc(OC)c(C(=O)C=Cc2ccc(OC)c(OC)c2)c(OC)c1	·	·	-0.1	·	·	·	·
CCCCc1ccc(NC(=O)CSC2=C(C#N)C(c3ccco3)C3=C(CCCC3=O)N2)cc1 (stereo unspecified)	9.7	11.5	-9.8	32.2	10.5	-13.9	·
O=C(CC1CCCCC1)Nc1ccccc1-c1ccccc1	14.0	17.6	39.7	-2.4	13.0	0.9	·
O=c1nc(/C=C/c2ccc(O)c(O)c2)oc2ccccc12	·	·	5.4	0.6	·	7.1	·
CCn1c(CNc2cccc(Cl)c2)nnc1SCc1ccccc1	44.1	40.6*	-3.3	-8.4	39.4	12.6	48.7*
Cc1ccn2c(=O)nc(SCC(=O)OCc3ccccc3)nc2c1	13.9	-2.2	-7.4	4.4	18.8	·	·
O=C(Cc1ccc(Cl)cc1)NC(=S)Nc1ccccc1N1CCOCC1	44.4	41.9*	2.8	·	27.6	-117.7	34.2*
COc1cc(OC)cc(C(=O)Nc2cccc3cccnc23)c1	21.1	16.2	0.7	-6.6	-4.6	-0.4	·
Cc1cc(NC(=O)C(C)SCC(=O)Nc2cc(Cl)ccc2N2CCN(C)CC2)no1 (stereo unspecified)	15.0	-3.6	4.6	-5.5	3.0	·	·
Cc1cnc(C(=O)OCC(=O)NC(C)C)cn1	15.3	-22.3	3.9	-7.3	-1.4	·	·
COc1ccc(C(=O)CSc2nnc(-c3ccco3)n2C)cc1	-0.8	6.6	-1.3	2.8	-7.8	27.2	·
CCC(C)n1c(=S)[nH]c2ccccc2c1=O (stereo unspecified)	14.3	27.1	4.1	8.4	33.4	-7.1	·
S=c1nc(SCc2ccccc2)[nH]c2ccccc12	12.0	49.4*	5.7	76.4*	36.0	-3.2	39.5*
CC(C)CCNC(=O)c1ccc(C2SCC(=O)N2Cc2ccco2)cc1 (stereo unspecified)	6.0	53.6*	-8.1	-1.4	25.7	4.8	1.6
CC(C)(C)c1cc(NCCCn2ccnc2)n2ncc(-c3ccc(Cl)cc3)c2n1	21.4	60.3*	23.1	105.8*	34.5	·	60.0*
Cc1ccc(S(=O)(=O)/N=C(/NC(=S)Nc2ccccc2)c2ccccc2)cc1	37.0	45.7*	-0.7	1.6	36.2	-9.9	-7.5
COc1ccc(-c2nn3c(-c4ccco4)nnc3s2)cc1OC	20.4	45.3*	-24.3	11.6	38.7	-6.3	-9.8
CC(=O)c1cc2c(cc1NC(=O)CCn1cnnn1)OCO2	6.0	11.2	5.8	1.4	-13.5	17.8	·
SMILES	tim23-1 inh	TIM10 inh	ATG4B inh	SKKanGAS inh	tim10-1 inh	PfHsp90 set2	TIM10 conf
Nc1ccc(Cl)c(-c2nc3ncccc3o2)c1	-0.8	8.0	-3.4	2.5	-0.6	-9.4	·
CCCCCOC(=O)c1[nH]c2c(c1C)C(=O)C(C(=O)OC)C(C)C2 (stereo unspecified)	47.8	43.1*	0.0	-2.0	38.9	12.1	36.8*
COc1ccc(C(NC(=O)CN2C(=O)NC3(CCc4ccccc43)C2=O)c2ccccc2)cc1 (stereo unspecified)	16.9	8.7	-8.2	·	0.1	-14.8	·
CNc1ccc(/C=C/C(=O)c2cccc3ccccc23)cc1[N+](=O)[O-]	39.1	44.6*	16.2	42.3	39.4	-16.1	-8.6
C=CCN(c1ccccc1)S(=O)(=O)c1cccc(C(=O)OCC(=O)NCCOC)c1	-7.6	-30.3	-3.5	-8.4	-29.6	6.4	·
COc1ccc(C(=O)Nc2ccc(OCC(F)(F)C(F)F)c(C(F)(F)F)c2)cc1OC	45.0	44.6*	0.1	13.0	37.4	-11.2	12.2
CC(C)(C)c1cc(O)c(C(C)(C)C)cc1O	45.8	46.9*	·	1.8	31.5	·	42.0*
CC(=O)Nc1ccc(C(=O)OCc2ccc(Br)cc2)cc1	46.2	40.9*	-5.2	-5.0	34.4	-5.0	34.8*
O=C(CCS(=O)(=O)c1ccccc1)Nc1ncc([N+](=O)[O-])s1	35.5	40.9*	-3.0	-3.8	24.7	5.7	33.3*
O=C(Nc1cccc(-c2csc(-c3ccccc3)n2)c1)c1cccs1	31.1	40.5*	-4.2	-0.3	18.5	-5.8	32.4*
CCN(CC)CCN(C(=O)c1cc2c(ccc3ccccc32)oc1=O)c1nc2cc3c(cc2s1)OCCO3	30.5	50.0*	0.4	1.7	20.3	-10.0	30.9
O=C(COc1ccc2c(c1)OCO2)NC12CC3CC(CC(C3)C1)C2	38.0	47.1*	-14.8	8.6	31.5	8.5	32.5*
O=C(CCS(=O)(=O)c1ccccc1)N(CCCN1CCOCC1)c1nc2ccc(F)cc2s1	34.6	56.1*	-1.3	-4.1	29.7	-3.8	64.7*
Nc1nc2ncc(CNc3ccc(C(=O)N[C@@H](CCC(=O)O)C(=O)O)cc3)nc2c(=O)[nH]1	13.9	-5.2	-9.2	-0.2	3.3	8.4	·
N=c1c2c(-c3ccccc3)c(-c3ccccc3)n(Cc3ccco3)c2ncn1CCCn1ccnc1	·	·	-11.3	4.0	·	-23.5	·
CC1(C)CC(=O)c2cnc(N3CCN(c4ccccc4)CC3)nc2C1	30.9	9.7	3.2	-0.3	27.7	-15.4	·
O=C(CCCOc1ccccc1)Nc1ncccn1	10.7	12.8	-9.3	-0.2	5.6	5.6	·
Cc1ccc(C(=O)CC(=O)c2ccc(C(C)(C)C)cc2)cc1	-9.1	-5.6	2.9	7.7	17.8	-0.4	·
O=C(c1ccc([N+](=O)[O-])o1)N1CCN(c2nc3c(Cl)cccc3s2)CC1	5.6	55.6*	-1.6	9.3	24.0	-47.7	84.5*
